GLP1R inv ag = inverse agonists of human GLP-1 receptor | HEK293 GLP-1R CRE-luciferase, luminescence, 24 h; GLP-1R form is constitutively active | AID 624417 | P43220 | Potency, µM (titrated, usually from 38.3 µM), for the others: at the top dose activity change, negative = inhibition, actives largely listed as inhibitors | actives 1.6% (n = 410,000); also: % is scaled to controls: 0 for no effect and ±100 for the full control effect; nearly all actives have a fitted effect of over 55% in size
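Assay principle: reduced luminescence from a cAMP-responsive reporter in HEK293 cells co-expressing a constitutively active GLP-1R. Conditions: 24 hr compound incubation, 37 deg C, 5% CO2.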
Pin1 inhibitor = human Pin1 inhibition; Pin1 FP peptide displacement, HiFluor488, 10 min; Potency, µM (series often up to 115 µM), for inactives: at the highest dose activity, negative = inhibition, actives largely listed as inhibitors; actives 0.009% (n = 390,000); active = well fitted inhibition curve with a large enough effect in the polarisation, with a control signal flat, not every such curve was filed as active; inconclusive = small, poorly fitted or top-dose-only effect, or effect the other way, or a change in a side signal; inactive = no such curve, though single readings can be large or run the other way; the % refers to the polarisation; also: % is scaled to controls: 0 for no effect and ±100 for the full control effect
Target sequence (Q13526 whole entry, looked up): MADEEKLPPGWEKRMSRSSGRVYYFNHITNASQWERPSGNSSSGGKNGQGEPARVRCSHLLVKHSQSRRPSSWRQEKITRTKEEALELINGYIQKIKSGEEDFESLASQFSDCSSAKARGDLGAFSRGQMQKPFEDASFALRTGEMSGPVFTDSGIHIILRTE
GLP1R ag = activates the human GLP-1 receptor | P43220 | HEK293 GLP-1R CRE-luciferase, luminescence, 4-6 h; cells express a hypersensitive GLP-1R form | Potency, µM (series often up to 45.6 µM), inactives show at the top dose activation, usual class: activators | actives 0.007% (n = 380,000); also: % of control where 0% means no effect
Tb PFK inh = inhibitors of T. brucei phosphofructokinase; O15648; T. brucei PFK, ADP-Glo luminescence; Potency, µM (top dose mostly 57.5 µM), inactives show top-dose activity, negative = inhibition, most hits filed as inhibitors; actives 0.17% (n = 330,000);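 also: 0% = uninhibited 1x PFK enzyme wells and -100% = no-enzyme wells; nearly all actives have a fitted effect of over 60% in size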
Target sequence (O15648 whole entry, looked up): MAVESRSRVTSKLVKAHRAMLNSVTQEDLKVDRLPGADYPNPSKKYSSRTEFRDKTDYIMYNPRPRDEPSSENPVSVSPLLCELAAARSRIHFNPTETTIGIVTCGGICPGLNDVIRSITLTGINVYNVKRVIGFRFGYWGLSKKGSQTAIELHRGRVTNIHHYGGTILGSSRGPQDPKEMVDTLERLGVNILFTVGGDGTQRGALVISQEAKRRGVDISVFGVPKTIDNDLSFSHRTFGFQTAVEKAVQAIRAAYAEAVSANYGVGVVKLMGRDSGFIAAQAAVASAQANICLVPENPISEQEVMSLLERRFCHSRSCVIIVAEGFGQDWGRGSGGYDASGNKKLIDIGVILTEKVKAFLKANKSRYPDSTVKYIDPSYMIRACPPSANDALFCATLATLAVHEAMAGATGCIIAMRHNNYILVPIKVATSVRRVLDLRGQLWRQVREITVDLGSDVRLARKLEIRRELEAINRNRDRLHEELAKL
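1.25 nM PFK with 0.5 mM F6P and 0.1 mM ATP in 0.1 M TEA pH 8.0, 5 mM MgCl2, incubated 45 min at room temperature; ADP measured by ADP-Glo luminescence; compounds titrated up to 57 uM.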
PGK inhibitor = T. brucei PGK inhibition; PGK/GAPDH coupled, Kinase-Glo luminescence, 60 min; Potency, µM (series often up to 57.5 µM), for the others: at the top dose activity change, negative = inhibition, actives largely listed as inhibitors; actives 0.043% (n = 380,000); AID 602233; also: % is scaled to controls: 0 for no effect and ±100 for the full control effect; nearly all actives have a fitted effect of over 60% in size
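Recombinant glycosomal PGK reaction used 1,3-bisphosphoglycerate generated in-well by GAPDH (100nM final) in 100mM TEA pH 7.6, 5mM MgCl2, 0.01% Tween-20. After 60 minutes at room temperature, ATP was read by Kinase-Glo Plus luminescence end-point.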
GLP1R cytotox = cytotoxicity counter-screen for GLP-1 receptor inverse agonists. HEK293 cAMP-luciferase reporter cells, luminescence, 24 h. Potency, µM (titrated, usually from 38.3 µM), inactives show at the highest dose activity change, negative = inhibition, hits mostly inhibitors. actives 0.13% (n = 410,000). AID 624418;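 also: loss of luciferase light is scored as toxicity; % is scaled to controls: 0 for no effect and ±100 for the full control effect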
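Compound-treated cells are incubated 24 hr at 37 deg C under 5% CO2 after a 12 hour attachment period, then luciferase detection reagent is added and luminescence is measured following 12 min at room temperature; lowered signal indicates toxicity.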
Numbers without * were called inactive. Hits are enriched below; roughly 1.8% of the tested compounds scored in any of these assays. Unless noted, calls follow the shape of the dose curve; as a rule, active = well fitted curve in the direction sought with a large enough effect; inconclusive = small, poorly fitted or top-dose-only effect, or another doubt; inactive = no such curve, though single readings can be large; an effect the other way counts as inactive or inconclusive. Potency is read from the fitted curve at half-maximal effect.

`Cc1cccc(CNC(=O)Cn2c(-c3cccs3)cc3ccccc32)c1` gave GLP1R inv ag -25%, Pin1 inhibitor 0%, PGK inhibitor -3% and GLP1R cytotox -13%.
For NNC(=O)c1cc(-c2cccs2)nc2ccccc12 the results were GLP1R inv ag inconclusive, Pin1 inhibitor 2%, GLP1R ag 5%, Tb PFK inh 2%, PGK inhibitor inactive and GLP1R cytotox -17%.
O=C1CCc2cc(S(=O)(=O)Nc3ccc(Cl)cc3)ccc2N1 was read as Pin1 inhibitor 0%.
CCCOC(=O)c1ccc(Oc2cn[nH]c2-c2ccc(O)cc2O)cc1 was read as GLP1R inv ag inconclusive, Pin1 inhibitor inconclusive, GLP1R ag 5%, Tb PFK inh -7%, PGK inhibitor 5% and GLP1R cytotox 4%.
For Cc1ccc(-c2nnc(Nc3ccc(O)cc3)c3ccccc23)cc1S(=O)(=O)NC(C)(C)CO the results were GLP1R inv ag inconclusive, Pin1 inhibitor inconclusive, GLP1R ag 5%, PGK inhibitor -3% and GLP1R cytotox -24%.
For CCOC(=O)N1CCC(N(CCN(C)C)C(=S)Nc2cccc(C)c2)CC1 the results were GLP1R inv ag 1%, Pin1 inhibitor -15%, GLP1R ag -3%, Tb PFK inh -2%, PGK inhibitor 6% and GLP1R cytotox -14%.
`COc1ccc2[nH]cc(CCNC(=O)Nc3ccccc3)c2c1` gave GLP1R inv ag inconclusive, Pin1 inhibitor 1%, GLP1R ag 6%, Tb PFK inh -2%, PGK inhibitor -3% and GLP1R cytotox -4%.
For O=C(CN1CCC(n2nnc3cc(C(F)(F)F)ccc32)CC1)Nc1ccc2c(c1)CCC2 the results were GLP1R inv ag 4.5µM*, Pin1 inhibitor 16%, GLP1R ag 1%, Tb PFK inh 4%, PGK inhibitor -10% and GLP1R cytotox 3%.
CC(C)COc1ccc(C(=O)N(CC(=O)Nc2ccccc2C(F)(F)F)Cc2ccco2)cc1 was read as GLP1R inv ag 4.5µM*, Pin1 inhibitor -1%, GLP1R ag 11%, Tb PFK inh -1%, PGK inhibitor -9% and GLP1R cytotox inconclusive.
CC(NC(=O)/C(=C/c1ccc(OC(F)F)cc1)c1ccccc1)c1ccccc1 (stereo not given) was read as GLP1R inv ag 4.5µM*, Pin1 inhibitor -3%, GLP1R ag -13%, Tb PFK inh 8%, PGK inhibitor -2% and GLP1R cytotox 21%.
Screening CCOc1cccc2sc(NC(=O)c3ccc(S(=O)(=O)N4CCCCC4C)cc3)nc12 (stereo not given) returned GLP1R inv ag -18%, Pin1 inhibitor 14%, PGK inhibitor inactive and GLP1R cytotox 7%.
Screening OC(CNC1CCCC1)COc1ccc(-c2ccccc2)cc1 (stereo not given) returned GLP1R inv ag 8.9µM*, Pin1 inhibitor 2%, GLP1R ag 1%, Tb PFK inh -4%, PGK inhibitor -1% and GLP1R cytotox 10%.
`COCCNC(=S)N/N=C(\C)c1ccc(Cl)s1` gave GLP1R inv ag 2.2µM*, Pin1 inhibitor -2%, GLP1R ag 11%, Tb PFK inh -1%, PGK inhibitor -4% and GLP1R cytotox 2.8µM*.
`Cc1cccc(NC(=O)C(c2ccccc2Cl)N2CCOCC2)c1` (stereo not given) gave GLP1R inv ag inconclusive, Pin1 inhibitor -10%, GLP1R ag 2%, Tb PFK inh 0%, PGK inhibitor -5% and GLP1R cytotox -1%.
c1csc(CNc2ncnc3cc(-c4ccc5c(c4)OCO5)ccc23)c1 was read as Pin1 inhibitor 39%.
COc1ccccc1C(=O)NC1CCCCCCC1 was read as GLP1R inv ag 7.1µM*, Pin1 inhibitor -4%, GLP1R ag 16%, Tb PFK inh -9%, PGK inhibitor -3% and GLP1R cytotox -7%.
`Fc1cccc(/C=N/NC(=S)Nc2ccccc2Cl)c1` gave GLP1R inv ag inconclusive, Pin1 inhibitor -1%, GLP1R ag -7%, Tb PFK inh -1%, PGK inhibitor 4% and GLP1R cytotox 2.8µM*.
Screening CN(C(=O)CSc1cc(C(=O)c2nccn2C)c2ccccc2n1)c1ccccc1 returned GLP1R inv ag 10µM*, Pin1 inhibitor -6%, GLP1R ag 6%, Tb PFK inh 0%, PGK inhibitor -6% and GLP1R cytotox inconclusive.
`CCOC(=O)c1c(C)n(-c2ccccc2)c2ccc(OC(=O)c3ccc(OCC)c(OCC)c3)cc12` gave GLP1R inv ag inconclusive, Pin1 inhibitor 5%, PGK inhibitor inactive and GLP1R cytotox 2%.
CC1=CC(C)C(C[N+]2(C)CCCCC2)C(C)C1 (stereo not given) was read as GLP1R inv ag -2%, Pin1 inhibitor 0%, GLP1R ag 2%, Tb PFK inh -6%, PGK inhibitor -2% and GLP1R cytotox 0%.
For Cc1ccccc1CN1C(=O)/C(=C\c2ccc(C(=O)NCCN3CCOCC3)cc2)Sc2ccccc21 the results were GLP1R inv ag 11µM*, Pin1 inhibitor 33%, GLP1R ag -2%, Tb PFK inh 3%, PGK inhibitor -10% and GLP1R cytotox 39%.
`OCC1(CCc2ccccc2)CCN(C/C=C/c2ccccc2)CC1` gave GLP1R inv ag inconclusive, Pin1 inhibitor -2%, GLP1R ag 6%, Tb PFK inh 1%, PGK inhibitor -3% and GLP1R cytotox -3%.
`CCCCNS(=O)(=O)c1ccc(NC(=O)C(Sc2ccccc2)c2ccccc2)cc1` (stereo not given) gave GLP1R inv ag 4.5µM*, Pin1 inhibitor 5%, GLP1R ag -5%, Tb PFK inh 5%, PGK inhibitor -8% and GLP1R cytotox -12%.
Screening C[C@H]1O[C@H](C2CCCC2)CC2=C1C(=O)OC(C)(C)O2 returned GLP1R inv ag 28%, GLP1R ag -5% and GLP1R cytotox 1%.
`CC(C)(C)C(=O)Nc1ccc(C(=O)Nc2cccc(Oc3ccc(C(=O)O)c(C(=O)O)c3)c2)cc1` gave GLP1R inv ag -10%, Pin1 inhibitor inconclusive, GLP1R ag -7%, Tb PFK inh 21µM*, PGK inhibitor -17% and GLP1R cytotox 2%.
COC(=O)c1ccc2c(c1)N(CC(=O)Nc1cccc(Cl)c1C)C(=O)c1ccccc1S2 was read as GLP1R inv ag 17%, Pin1 inhibitor 68%, GLP1R ag -3%, PGK inhibitor 9% and GLP1R cytotox -1%.
`CCC1=NN(C(=O)c2ccc(Br)cc2)C(O)(c2ccccc2)C1` (stereo not given) gave GLP1R inv ag 0.56µM*, Pin1 inhibitor 15%, GLP1R ag -3%, Tb PFK inh 0%, PGK inhibitor -5% and GLP1R cytotox inconclusive.
Screening O=C(NCc1ccccc1)C(c1ccc(C(F)(F)F)cc1)N1CCN(CCN2CCOCC2)CC1 (stereo not given) returned GLP1R inv ag 2% and GLP1R cytotox 5%.

Screens (PubChem BioAssay)
